In PubChem BioAssay (NCATS):
Results filed as inconclusive are left out. Activity calls are given as the source filed them. Calls come from the whole dose curve; as a rule, active = well fitted curve in the direction sought with a large enough effect; inconclusive = small, poorly fitted or top-dose-only effect, or another doubt; inactive = no such curve, though single readings can be large; an effect the other way counts as inactive or inconclusive.

How the values were obtained:
MKL-1 = assay: qHTS assay to identify novel small-molecules to repurpose for Merkel cell carcinoma treatment (AID 1296009); conditions: MCC and control cell lines, CellTiter-Glo viability, 72 h; series mostly up to 46 µM; note: nearly all actives have a fitted effect of over 60% in size
Outline: (§1)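 Viability readout: ATP luminescence (CellTiter-Glo) after 72 hr drug exposure at 37 degree celsius. Dose-response format was 8 points for NPC and 11 points for MIPE; data normalized to in-plate controls.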

MKL-2 = assay: as above; conditions: MCC and control cell lines, CellTiter-Glo viability, 72 h; series mostly up to 46 µM
Outline: as §1

NIH3T3 = assay: as above; conditions: MCC and control cell lines, CellTiter-Glo viability, 72 h; series mostly up to 44.8 µM
Outline: as §1

UISO = assay: as above; conditions: MCC and control cell lines, CellTiter-Glo viability, 72 h; series mostly up to 46 µM
Outline: as §1

WaGa = assay: as above; conditions: MCC and control cell lines, CellTiter-Glo viability, 72 h; series mostly up to 46 µM
Outline: as §1

C33A = assay: Primary qHTS to identify gynecologic anti-cancer compounds using libraries of approved drugs and bioactive compounds (AID 1345084); conditions: Gynecologic cancer cell panel viability, ATPlite luminescence, 48 h; series mostly up to 57.5 µM; note: nearly all actives have a fitted effect of over 55% in size
Outline: (§2)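 In this quantitative HTS, cell killing is estimated from loss of ATP-dependent luciferase light. Cells see five compound concentrations over a 48 h exposure.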

CAOV3 = assay: as above; conditions: Gynecologic cancer cell panel viability, ATPlite luminescence, 48 h; series mostly up to 57.5 µM
Outline: as §2

CASKI = assay: as above; conditions: Gynecologic cancer cell panel viability, ATPlite luminescence, 48 h; series mostly up to 57.5 µM
Outline: as §2

Es-2 = assay: as above; conditions: Gynecologic cancer cell panel viability, ATPlite luminescence, 48 h; series mostly up to 57.5 µM
Outline: as §2

HeLa = assay: as above; conditions: Gynecologic cancer cell panel viability, ATPlite luminescence, 48 h; series mostly up to 57.5 µM
Outline: as §2

JEG-3 = assay: as above; conditions: Gynecologic cancer cell panel viability, ATPlite luminescence, 48 h; series mostly up to 57.5 µM
Outline: as §2

PA-1 = assay: as above; conditions: Gynecologic cancer cell panel viability, ATPlite luminescence, 48 h; series mostly up to 57.5 µM
Outline: as §2

SKOV3 = assay: as above; conditions: Gynecologic cancer cell panel viability, ATPlite luminescence, 48 h; series mostly up to 57.5 µM
Outline: as §2

Tov-21-G = assay: as above; conditions: Gynecologic cancer cell panel viability, ATPlite luminescence, 48 h; series mostly up to 57.5 µM
Outline: as §2

Tov112D = assay: as above; conditions: Gynecologic cancer cell panel viability, ATPlite luminescence, 48 h; series mostly up to 57.5 µM
Outline: as §2

[1] = Drug repurposing screens with cells derived from glioblastoma tumor samples (AID 1345199); conditions: GBM patient neurospheres viability, ATP luminescence, 48 h; note: nearly all actives have a fitted effect of over 40% in size
Outline: (§3)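 Primary testing used CD133+ neurospheres from four GBM patients, seven concentrations, 48 h exposure and ATP-based viability; confirmation added three slower-growing patient lines.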

astro = assay: as above; conditions: viability, ATP luminescence, 48 h; series mostly up to 45.9 µM
Outline: as §3

Hek293T = assay: Primary qHTS to identify gynecologic anti-cancer compounds using libraries of approved drugs and bioactive compounds (AID 1345084); conditions: Gynecologic cancer cell panel viability, ATPlite luminescence, 48 h, control line for the selectivity index; series mostly up to 57.5 µM; note: nearly all actives have a fitted effect of over 55% in size
Outline: as §2

OV90 = assay: as above; conditions: Gynecologic cancer cell panel viability, ATPlite luminescence, 48 h; series mostly up to 57.5 µM
Outline: as §2

[2] = at 46.1 µM (top of the series), tumour line C
[3] = at 45.9 µM (top of the series), tumour line B
[4] = at 45.9 µM (top of the series), tumour line D
[5] = at 46 µM (top of the series), tumour line A
% is set by controls: 0 for no effect and ±100 for the full control effect; potency is the fitted concentration of half-maximal effect.

CN1CCC(=C2c3ccccc3C=Cc3ccccc32)CC1
active: Potency (MKL-2) 16.8 µM | Potency (WaGa) 26.6 µM | Potency ([1]; tumour line A) 3.55 µM | Potency ([1]; tumour line B) 25.1 µM | Potency ([1]; tumour line D) 20 µM | Potency (astro) 17.8 µM
inactive: Potency (MKL-1) | outcome (NIH3T3) | Potency (UISO) | Potency (C33A) | Potency (CAOV3) | Potency (CASKI) | Potency (Es-2) | Potency (HeLa) | Potency (JEG-3) | Potency (PA-1) | Potency (SKOV3) | Potency (Tov-21-G) | Potency (Tov112D) | activity, negative = cell killing [1, 2] -12.4%

CN(C)C(=O)C(CCN1CCC(O)(c2ccc(Cl)cc2)CC1)(c1ccccc1)c1ccccc1
active: Potency (MKL-2) 18.7 µM
inactive: Potency (MKL-1)

CN1CCN(C2=Nc3cc(Cl)ccc3Nc3ccccc32)CC1
inactive: Potency (MKL-1) | Potency (MKL-2) | outcome (NIH3T3) | Potency (UISO) | Potency (WaGa) | Potency (C33A) | Potency (CASKI) | Potency (Es-2) | Potency (HeLa) | Potency (Hek293T) | Potency (JEG-3) | Potency (Tov-21-G) | Potency (Tov112D) | activity, negative = cell killing [1, 2] 1.71%
active: Potency (SKOV3) 31.6 µM | Potency ([1]; tumour line A) 11.2 µM | Potency ([1]; tumour line D) 35.5 µM

COc1cc2nc(N(C)CCCNC(=O)C3CCCO3)nc(N)c2cc1OC (stereo not given)
inactive: Potency (MKL-1) | Potency (MKL-2) | outcome (NIH3T3) | Potency (UISO) | Potency (WaGa) | Potency (C33A) | Potency (CAOV3) | Potency (CASKI) | Potency (Es-2) | Potency (HeLa) | Potency (Hek293T) | Potency (JEG-3) | Potency (OV90) | Potency (PA-1) | Potency (SKOV3) | Potency (Tov-21-G) | Potency (Tov112D) | activity, negative = cell killing ([1]; at 20 µM (top of the series), tumour line C) -6.33% | activity, negative = cell killing ([1]; at 21.2 µM (top of the series), tumour line B) -6.29% | activity, negative = cell killing ([1]; at 21.2 µM (top of the series), tumour line D) 7.29% | Potency (astro)

CCN1CCCC1CNC(=O)c1cc(S(=O)(=O)CC)c(N)cc1OC (stereo not given)
inactive: Potency (MKL-1) | Potency (MKL-2) | outcome (NIH3T3) | Potency (UISO) | Potency (WaGa) | Potency (C33A) | Potency (CAOV3) | Potency (CASKI) | Potency (Es-2) | Potency (HeLa) | Potency (Hek293T) | Potency (JEG-3) | Potency (OV90) | Potency (PA-1) | Potency (Tov-21-G) | Potency (Tov112D) | activity, negative = cell killing [1, 3] 6.58% | activity, negative = cell killing [1, 4] -2.77% | activity, negative = cell killing [1, 2] -4.87% | Potency (astro)

Cc1ccc(C(=O)Nc2ccc(S(=O)(=O)O)c3cc(S(=O)(=O)O)cc(S(=O)(=O)O)c23)cc1NC(=O)c1cccc(NC(=O)Nc2cccc(C(=O)Nc3cc(C(=O)Nc4ccc(S(=O)(=O)O)c5cc(S(=O)(=O)O)cc(S(=O)(=O)O)c45)ccc3C)c2)c1
inactive: Potency (MKL-1) | Potency (MKL-2) | outcome (NIH3T3) | Potency (UISO) | Potency (WaGa) | Potency (C33A) | Potency (CASKI) | Potency (Es-2) | Potency (HeLa) | Potency (Hek293T) | Potency (JEG-3) | Potency (OV90) | Potency (PA-1) | Potency (SKOV3) | Potency (Tov-21-G) | Potency (Tov112D) | activity, negative = cell killing [1, 3] -18.8% | activity, negative = cell killing [1, 4] -0.172% | activity, negative = cell killing [1, 5] -24.3% | activity, negative = cell killing [1, 2] -24.1% | Potency (astro)

CC(C)Cc1ccc(C(C)C(=O)O)cc1 (stereo not given)
inactive: Potency (MKL-1) | Potency (MKL-2) | outcome (NIH3T3) inactive [at 17.4 µM] | Potency (UISO) | Potency (WaGa) | Potency (C33A) | Potency (CASKI) | Potency (Es-2) | Potency (HeLa) | Potency (Hek293T) | Potency (JEG-3) | Potency (OV90) | Potency (PA-1) | Potency (Tov-21-G) | Potency (Tov112D) | activity, negative = cell killing [1, 3] -11.8% | activity, negative = cell killing [1, 4] -6.13% | activity, negative = cell killing [1, 5] -21.1% | activity, negative = cell killing [1, 2] -7.76% | Potency (astro)

COc1cc2nc(N3CCN(C(=O)C4COc5ccccc5O4)CC3)nc(N)c2cc1OC (stereo not given)
active: Potency ([1]; tumour line A) 11.2 µM
inactive: Potency (MKL-1) | Potency (MKL-2) | outcome (NIH3T3) | Potency (UISO) | Potency (WaGa) | Potency (C33A) | Potency (CASKI) | Potency (Es-2) | Potency (HeLa) | Potency (Hek293T) | Potency (JEG-3) | Potency (PA-1) | Potency (Tov-21-G) | Potency (Tov112D) | activity, negative = cell killing [1, 3] -16.3% | activity, negative = cell killing [1, 4] -29.3% | activity, negative = cell killing [1, 2] -17.1% | Potency (astro)

CCC1(C)CC(=O)NC1=O (stereo not given)
inactive: Potency (MKL-1) | Potency (MKL-2) | outcome (NIH3T3) | Potency (UISO) | Potency (WaGa) | Potency (C33A) | Potency (CASKI) | Potency (Es-2) | Potency (HeLa) | Potency (Hek293T) | Potency (JEG-3) | Potency (PA-1) | Potency (SKOV3) | Potency (Tov-21-G) | Potency (Tov112D) | activity, negative = cell killing [1, 3] -5.39% | activity, negative = cell killing [1, 4] -6.6% | activity, negative = cell killing [1, 5] -18.2% | activity, negative = cell killing [1, 2] -11.1% | Potency (astro)

CC1COc2c(N3CCN(C)CC3)c(F)cc3c(=O)c(C(=O)O)cn1c23 (stereo not given)
inactive: Potency (MKL-1) | Potency (MKL-2) | outcome (NIH3T3) | Potency (UISO) | Potency (WaGa) | Potency (C33A) | Potency (CASKI) | Potency (Es-2) | Potency (HeLa) | Potency (Hek293T) | Potency (JEG-3) | Potency (OV90) | Potency (PA-1) | Potency (SKOV3) | Potency (Tov-21-G) | Potency (Tov112D) | activity, negative = cell killing [1, 3] -12.3% | activity, negative = cell killing [1, 4] -0.592% | activity, negative = cell killing [1, 5] -24.5% | activity, negative = cell killing [1, 2] -10.7% | Potency (astro)

CCOC(=O)C(C)(C)Oc1ccc(Cl)cc1
inactive: Potency (MKL-1) | Potency (MKL-2) | outcome (NIH3T3) | Potency (UISO) | Potency (WaGa) | Potency (C33A) | Potency (CASKI) | Potency (Es-2) | Potency (HeLa) | Potency (Hek293T) | Potency (JEG-3) | Potency (OV90) | Potency (PA-1) | Potency (SKOV3) | Potency (Tov-21-G) | Potency (Tov112D) | activity, negative = cell killing [1, 3] -9.66% | activity, negative = cell killing [1, 4] -5.13% | activity, negative = cell killing [1, 2] 5.62% | Potency (astro)

CN1CCC(=C2c3ccccc3CC(=O)c3sccc32)CC1
active: Potency (MKL-2) 9.44 µM | Potency (WaGa) 29.9 µM | Potency ([1]; tumour line A) 14.1 µM | Potency ([1]; tumour line D) 12.6 µM
inactive: Potency (MKL-1) | outcome (NIH3T3) | Potency (UISO) | Potency (C33A) | Potency (CASKI) | Potency (Es-2) | Potency (HeLa) | Potency (Hek293T) | Potency (JEG-3) | Potency (OV90) | Potency (PA-1) | Potency (SKOV3) | Potency (Tov-21-G) | Potency (Tov112D) | activity, negative = cell killing [1, 2] -13.4%
